Most compounds without a hit are left out; they make up all but 8.9% or so of the library.
IMPase Li cell = IMPase inhibition in cells with lithium potentiation; CHO-M1 cells, IP1 TR-FRET (IP-One), carbachol + lithium; Potency, µM (series often up to 59.4 µM), without a hit: top-dose activity, negative = IMPase inhibition, usual class: inhibitors; 0.35% of 210,000 active; AID 1457;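 also: IP1 builds up when IMPase is blocked and the TR-FRET signal falls; potency is read from the fitted curve at half-maximal effect; plate controls were basal vehicle for no effect and high inhibitor control for full effect; nearly all actives have a fitted effect of over 50% in size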
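IP1 accumulation measured by competitive TR-FRET in lysed CHO-M1 cells after 30 min compound exposure at 37C, with a small lithium addition to potentiate weak responses. Hill-equation AC50 from ratio and donor-channel data.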
ALOX12 inhib = 12-hLO (ALOX12) enzyme inhibition. Potency, µM (titrated, usually from 57.1 µM), for the others: at the top dose activity change, negative = inhibition, hits mostly inhibitors. 0.12% of 150,000 active. purified 12-hLO, xylenol orange hydroperoxide absorbance. AID 1452; also: potency is read from the fitted curve at half-maximal effect; nearly all actives have a fitted effect of over 55% in size
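Purified human 12hLO (150 nM final) was preincubated with compounds for 15 min at room temperature in 25 mM Hepes pH 7.0, 0.01% Triton X-100, then reacted with 40 uM arachidonic acid for 30 min. Hydroperoxide was detected with ferrous iron/xylenol orange.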
HPGD inh = blocks human HPGD enzyme activity; P15428; purified HPGD, NADH fluorescence kinetic, PGE2 substrate; Potency, µM, without a hit: at the highest dose activity change, negative = inhibition, actives largely listed as inhibitors; 4.3% of 150,000 active; AID 894; active = well fitted inhibition curve with a large enough effect, not every such curve was filed as active; inconclusive = small, poorly fitted or top-dose-only effect, or another doubt; inactive = no such curve, though single readings can be large or run the other way; also: potency is read from the fitted curve at half-maximal effect
Target sequence (P15428 whole entry, looked up): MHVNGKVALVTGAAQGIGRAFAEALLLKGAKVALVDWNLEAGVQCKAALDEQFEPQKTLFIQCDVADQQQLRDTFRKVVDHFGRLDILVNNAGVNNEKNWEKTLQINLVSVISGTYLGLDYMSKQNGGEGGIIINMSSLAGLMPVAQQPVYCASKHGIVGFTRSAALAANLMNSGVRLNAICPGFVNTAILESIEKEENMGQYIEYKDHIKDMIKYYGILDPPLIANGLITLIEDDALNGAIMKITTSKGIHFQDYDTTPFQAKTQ
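NADH formation kinetics: reaction with 30 uM PGE2 and 1 mM NAD+ (final), 20 nM enzyme, Tris-HCl pH 8 with Tween 20, after 15 min compound preincubation at room temperature. Fluorescence change, last versus first of five reads.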
IMPase cell inh = cell-permeable inhibitors of inositol monophosphatase (IMPase); P97697; CHO-M1 cells, IP1 accumulation, HTRF TR-FRET ratio; inhibition (IP1 accumulation), % at 46.1 µM; 120,000 tested, under 10 active; active = well fitted curve in the direction sought with a large enough effect in the signal ratio, not every such curve was filed as active; inconclusive = small, poorly fitted or top-dose-only effect, or a change in a side signal; inactive = no such curve, though single readings can be large or run the other way; the % refers to the signal ratio;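 also: cells stimulated with carbachol in lithium chloride buffer; plate controls were DMSO basal wells for no effect and reference inhibitor wells for full effect; higher means more IMPase inhibition seen as more IP1 and lower FRET ratio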
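CHO-M1, 2000 cells/well, cultured 16–30 h; cpd up to 46 uM; carbachol (50 uM solution, stimulation buffer w/ 50 mM LiCl, pH 7.4), 30 min 37C; IP-One TR-FRET, 10 min RT; Ex 320/Em 665, 620; Hill-fit AC50.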
NPSR antag = antagonists of human neuropeptide S receptor cAMP signaling | CHO-NPSR cells, cAMP TR-FRET, antagonist mode | Potency, µM (top dose mostly 38.3 µM), inactives show at the highest dose activity change, negative = inhibition, most hits filed as inhibitors | 1% of 220,000 active | Q6W5P4; also: potency is read from the fitted curve at half-maximal effect; nearly all actives have a fitted effect of over 50% in size
ALDH1A1 inh = inhibitors of human aldehyde dehydrogenase 1A1. P00352. Purified ALDH1A1, NADH fluorescence, propionaldehyde substrate. Potency, µM (doses to about 75.3 µM), inactives show top-dose activity, negative = inhibition, usual class: inhibitors. 7.3% of 220,000 active; active = well fitted inhibition curve with a large enough effect, not every such curve was filed as active; inconclusive = small, poorly fitted or top-dose-only effect, or another doubt; inactive = no such curve, though single readings can be large or run the other way;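 also: potency is read from the fitted curve at half-maximal effect; plate controls were no enzyme wells and a reference inhibitor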
Target sequence (P00352 whole entry, looked up): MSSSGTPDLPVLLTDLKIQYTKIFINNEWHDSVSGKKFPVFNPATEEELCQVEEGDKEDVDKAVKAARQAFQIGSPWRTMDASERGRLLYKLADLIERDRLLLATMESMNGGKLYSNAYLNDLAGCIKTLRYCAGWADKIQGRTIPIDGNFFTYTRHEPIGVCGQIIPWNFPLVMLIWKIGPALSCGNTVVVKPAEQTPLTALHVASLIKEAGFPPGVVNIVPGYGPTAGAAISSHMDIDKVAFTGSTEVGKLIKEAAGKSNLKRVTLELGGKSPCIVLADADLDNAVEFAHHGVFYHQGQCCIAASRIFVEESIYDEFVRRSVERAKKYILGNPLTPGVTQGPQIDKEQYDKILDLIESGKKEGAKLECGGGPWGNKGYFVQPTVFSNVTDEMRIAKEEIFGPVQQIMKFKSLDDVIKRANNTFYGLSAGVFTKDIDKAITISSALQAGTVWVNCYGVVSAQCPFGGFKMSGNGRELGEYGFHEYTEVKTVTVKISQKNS
An asterisk follows results filed as active; ? = inconclusive; · = not tested or not shown; ! = not active in a repeat; [ ] = remark or other dose. Unless noted, calls follow the shape of the dose curve; as a rule, active = well fitted curve in the direction sought with a large enough effect; inconclusive = small, poorly fitted or top-dose-only effect, or another doubt; inactive = no such curve, though single readings can be large; an effect the other way counts as inactive or inconclusive. Unless noted, % is scaled to controls: 0 for no effect and ±100 for the full control effect.

SMILES	IMPase Li cell	ALOX12 inhib	HPGD inh	IMPase cell inh	NPSR antag	ALDH1A1 inh
O=c1[nH]c(=O)n(Cc2ccco2)c(O)c1C=NC1CC1	-11%[38.3 µM]	-6%	-25%	5	10%[7.67 µM]	14µM*
ClC1=C(Cl)C2(Cl)C3C4C=CC(C4)C3C1(Cl)C2(Cl)Cl (stereo unspecified)	4%	7%	-5%	·	·	6%
CCCCn1c(O)c(C(CC)=Nc2ccc(OC)cc2OC)c(=O)[nH]c1=O	-7%[38.3 µM]	-14%	16µM*	10	-16%[46.1 µM]	5%
COc1ccc(C2N(c3cc(C)on3)C(=O)C3CCCN32)cc1 (stereo unspecified)	7%	·	·	·	17%	?
O=C(Oc1ccc([N+](=O)[O-])cc1)N1CCC(N2CCCCC2)CC1	32%	4%	-7%	·	8%	3%
Cc1cnc[nH]1	-8%	-1%	-14%	·	·	0.28µM*
COc1ccccc1OCCCn1cc(C=O)c2ccccc21	3%	·	·	·	28%	?
NC(=O)c1ncn([C@@H]2O[C@H](CO)[C@@H](O)[C@H]2O)n1	-3%	0%	-4%	10	8%	25µM*!
CCCCn1c(O)c(C(CC)=Nc2ccc(OCC)cc2)c(=O)[nH]c1=O	30%[38.3 µM]	-15%	-15%	2	-15%[46.1 µM]	2%
COc1cccc(N2C(=O)NC(=O)/C(=C/c3ccc4c(c3)Cc3ccccc3-4)C2=O)c1	-9%	·	·	·	-26%	?
O=C1NC(=O)N(c2ccccc2F)C(=O)/C1=C/c1ccc(Sc2nc3ccccc3[nH]2)o1	?	-25%	3.5µM*	·	-27%	10µM*
Cc1ccc(Cn2cc(C=O)c(-c3ccc(C)cc3)n2)cc1	7%	-2%	-9%	·	-28%	-6%
Cc1cccc(CS(=O)(=O)Cc2ccc(C(=O)N3CCC4(CC3)OCCO4)o2)c1	30%[38.3 µM]	-2%	-3%	23	-15%[46.1 µM]	25µM*
O=[N+]([O-])c1ccc2c3c(cccc13)CC2	6%	-26%	-28%	·	·	3.2µM*
O=c1cc(CN2CC=C(c3ccccc3)CC2)c2c(ccc3ccccc32)o1	6%	-4%	-21%	2	-5%	-4%
S=C=NCc1ccccc1	29%	-15%	?	·	·	2.8µM*
CN(C)CCNC(=O)c1cccn(Cc2cc(C(F)(F)F)cc(C(F)(F)F)c2)c1=O	-3%	·	·	·	6%	?
O=C(O)COc1cc(Cl)c(Cl)cc1Cl	5%	-7%	-12%	·	·	13%
COc1ccc(CC2c3cc(OC)c(OC)cc3CCN2C)cc1O (stereo unspecified)	7%	-5%	-6%	·	10%	9%
Cc1ccc(/C=C2/C(=O)NC(=O)N(CCc3ccc(F)cc3)C2=O)o1	-3%[38.3 µM]	?	3.5µM*	2	?	5.6µM*
COc1ccc(N2CC(C(=O)NCc3ccco3)CC2=O)cc1 (stereo unspecified)	6%	·	·	·	-3%	25µM*
Cc1cc(N2C(=O)C3CCCN3C2c2sccc2C)no1 (stereo unspecified)	·	-8%	·	-2	-8%[46.1 µM]	1.6µM*
CC(=NCc1cccnc1)c1c(O)n(Cc2ccccc2)c(=O)[nH]c1=O	3%	-5%	28µM*	0	-17%[46.1 µM]	?
O=c1[nH]c(=S)n(Cc2ccc(F)cc2)c(O)c1C=NCC1CCCO1 (stereo unspecified)	27%[38.3 µM]	7%	28µM*	-10	-8%[46.1 µM]	?
CCN1C(=O)C(=C/C=C/c2ccco2)C(=O)N(CC)C1=S	-3%	-20%	11µM*	-5	-8%[46.1 µM]	1.3µM*
SMILES	IMPase Li cell	ALOX12 inhib	HPGD inh	IMPase cell inh	NPSR antag	ALDH1A1 inh
CC1=C(/C=C/c2ccccc2)CCN(C)C1	20%[38.3 µM]	11%	-10%	11	-4%[46.1 µM]	11µM*
O=[N+]([O-])c1ccccc1	3%	-1%	-10%	·	·	32µM*
CCC(=O)c1cc(F)c(N2CCN(CC)CC2)cc1C	2%[38.3 µM]	10%	-8%	13	-7%[46.1 µM]	20µM*
Cc1ccc(/C=C2\C(=O)NC(=S)N(c3ccc(F)cc3)C2=O)s1	-9%	·	·	·	22%	?
O=C(CCS(=O)(=O)c1ccc(Br)cc1)N1CCC2(CC1)OCCO2	14%[38.3 µM]	0%	7%	4	-3%[46.1 µM]	14%
O=C1NC(=O)[C@]2(Cc3ccccc3N3CCN(c4ccccc4)CC32)C(=O)N1c1ccccc1 (stereo partly specified)	4%[38.3 µM]	-17%	-9%	0	-13%[46.1 µM]	25µM*
CCN(CC)C(=O)c1ccc(NC(=O)CCn2nc(-c3ccc(C)cc3)c3ccccc3c2=O)cc1	·	·	·	0	·	·
CC(C)[C@@H]1CN[C@H](C(=O)O)[C@@H]1CC(=O)O	1%	-6%	-6%	2	·	0%
COc1ccc(/C=C2/C(=O)N(Cc3ccco3)C(=O)N(C(C)C)C2=O)cc1	5%	-4%	22µM*	·	3%	4µM*
Cc1cc(NC(=O)CCl)on1	-6%	·	·	·	8%	3.5µM*
NC(=O)C1CCN(/C=C2\C(=O)NC(=O)N(Cc3ccco3)C2=O)CC1	·	·	·	·	6%	·
COc1cc(/C=C/[N+](=O)[O-])ccc1O	46%	-20%	-24%	·	?	?
C=CC(C)=O	0%	-1%	-3%	·	·	20µM*
COc1ccc(/C=C2/C(=O)NC(=O)N(c3ccccc3)C2=O)cc1CN1C(=O)c2ccccc2C1=O	·	·	·	·	9%	·
O=c1c2ccccc2nc(/C=C/c2ccc(O)cc2)n1-c1cccc(O)c1	10%	·	·	·	-13%	?

Bioassay records deposited in PubChem BioAssay by National Center for Advancing Translational Sciences (NCATS).
